Reference: publication PMC4336329 (PLoS ONE, 2015)
Out of some 310,000 compounds screened, about 14,000 (4.5%) showed an effect of 50% or more. Effects have a minus sign here. The list comes from a sample in which strong results are over-represented; it also holds similar structures and randomly drawn compounds.

Each compound was assayed against human ether-à-go-go-related gene (hERG) potassium channel (human, UniProt Q12809) (assay: primary screen, population patch clamp on CHO cells stably expressing hERG; higher = less effect of the substance).
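Further: peak tail current of the secondary pulse compared with the same well before compound.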

Sequence of human ether-à-go-go-related gene (hERG) potassium channel (Q12809 whole entry, looked up): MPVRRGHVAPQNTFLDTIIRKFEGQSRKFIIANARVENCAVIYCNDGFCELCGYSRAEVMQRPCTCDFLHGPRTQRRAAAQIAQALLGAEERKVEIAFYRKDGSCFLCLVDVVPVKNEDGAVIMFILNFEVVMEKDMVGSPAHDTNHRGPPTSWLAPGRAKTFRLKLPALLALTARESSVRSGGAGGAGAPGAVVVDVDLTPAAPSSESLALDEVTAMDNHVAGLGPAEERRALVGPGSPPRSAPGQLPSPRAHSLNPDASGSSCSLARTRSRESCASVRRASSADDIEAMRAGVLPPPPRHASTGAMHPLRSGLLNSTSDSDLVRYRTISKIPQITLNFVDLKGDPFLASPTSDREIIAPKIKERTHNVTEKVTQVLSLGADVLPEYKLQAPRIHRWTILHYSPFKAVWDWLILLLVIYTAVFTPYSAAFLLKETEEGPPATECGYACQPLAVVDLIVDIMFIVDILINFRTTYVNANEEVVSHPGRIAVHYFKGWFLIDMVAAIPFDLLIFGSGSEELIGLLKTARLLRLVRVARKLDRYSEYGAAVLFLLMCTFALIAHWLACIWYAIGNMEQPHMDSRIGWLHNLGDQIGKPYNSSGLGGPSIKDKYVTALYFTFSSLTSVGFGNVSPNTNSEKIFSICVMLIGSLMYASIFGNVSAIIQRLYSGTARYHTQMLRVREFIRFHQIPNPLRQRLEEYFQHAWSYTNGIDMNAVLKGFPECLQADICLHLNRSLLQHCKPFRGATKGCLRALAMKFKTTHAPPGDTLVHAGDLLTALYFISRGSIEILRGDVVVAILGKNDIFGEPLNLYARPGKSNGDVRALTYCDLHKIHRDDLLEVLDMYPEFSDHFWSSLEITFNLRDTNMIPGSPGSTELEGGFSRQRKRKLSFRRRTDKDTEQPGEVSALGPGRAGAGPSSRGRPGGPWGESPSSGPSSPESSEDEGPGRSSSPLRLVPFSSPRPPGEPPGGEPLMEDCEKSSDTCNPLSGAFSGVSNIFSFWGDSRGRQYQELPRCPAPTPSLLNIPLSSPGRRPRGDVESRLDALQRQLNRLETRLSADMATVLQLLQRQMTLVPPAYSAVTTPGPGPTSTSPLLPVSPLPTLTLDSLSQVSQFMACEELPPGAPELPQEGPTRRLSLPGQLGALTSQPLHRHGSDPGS

Row | SMILES | hERG current change (%, negative = inhibition) at 10uM
1 | Cc1ccc(-c2ccc(=O)n(CC(=O)N3CCC4(CC3)OCCO4)n2)cc1 | 5.07%
2 | O=C(OCC(=O)N1CCN(C(=O)c2ccco2)CC1)c1cc(-c2ccc(Cl)c(Cl)c2Cl)nc2ccccc12 | 2.88%
3 | CCC[N+]12CCC(CC1)C(=C(c1ccccc1)c1ccccc1)C2.[Br-] | -70.1%
4 | CCOC(=O)c1ccc(-n2ccnc2)c(NC(=O)c2ccc(C(C)(C)C)cc2)c1 | -41%
5 | CCOC(=O)c1nc2cc3n(c(C)c-2c1C)C(C)C(CC)=C3C.Cl (stereo not shown) | -66.7%
6 | Nc1nc(N)nc(-c2cc(C(F)(F)F)ccc2Cl)n1 | 11.9%
7 | Cc1ccc(F)cc1CNC(=O)C1CCC(=O)N(CCCN2CCCC2=O)C1 (stereo not shown) | 14.6%
8 | Cc1ccc(C(=O)Nc2ccc(NC(=O)c3ccc(C)o3)cc2)o1 | -1.94%
9 | Cc1nn(C(C)C(=O)NCc2ccccc2F)c(=O)c2nn(-c3ccccc3)c(C)c12 (stereo not shown) | 13.8%
10 | Cc1ccc(CSCc2ccc(C(=O)O)o2)cc1 | 21.8%
11 | COc1ccc(NC(=O)CSc2nc3c(c(-c4cccs4)c2C#N)CN(C)CC3)cc1OC | 1.65%
12 | Cc1csc(SCC(=O)Nc2cccc3nsnc23)n1 | -14.8%
13 | COc1ccc(N2CCN(C(=S)NCCc3ccccc3)CC2)cc1 | -5.71%
14 | O=c1ccc(Cl)cn1Cc1ccccc1F | 5.34%
15 | Cc1ccc(-n2nc(C(=O)N3CCOCC3)cc2-c2ccc(Cl)cc2)cc1 | -83.3%
16 | O=C(CCC(=O)N1CCOc2ccccc21)NCCc1ccccc1 | -6%
17 | Cc1cccc(N2CCN(C(=O)CN(C)S(=O)(=O)c3ccc4c(c3)CCC(=O)N4)CC2)c1C | -60.5%
18 | Cc1ccc(CN2CCSc3ccc(C(=O)NC4CCN(Cc5ccccc5)CC4)cc32)cc1 | 8.21%
19 | O=C(O)C(F)(F)F.O=C1C(Cc2ccccc2)Nc2ncnc(N3CCN(c4ccccc4)CC3)c2N1Cc1ccc(Cl)cc1 (stereo not shown) | 0.92%
20 | Cc1cc(C)c2nc(N(CCN(C)C)C(=O)c3ccc4ccccc4c3)sc2c1.Cl | 11.6%
21 | Cn1cccc1-c1cc(C(=O)N/N=C/c2cccc(O)c2)[nH]n1 | -7.31%
22 | CC1CCCN(CC(O)COC(c2ccccc2)c2ccccc2)C1 (stereo not shown) | -65%
23 | Cc1nn(C(C)C)c(C)c1CN1CCCC(CCC(=O)NCc2ccccc2F)C1 (stereo not shown) | 0.286%
24 | O=[N+]([O-])c1ccc(N2CCN(S(=O)(=O)c3ccc(Cl)cc3)CC2)cc1NCc1cccnc1 | 2.59%
25 | O=C(NCC(=O)N1CCCCCC1)c1ccc(Br)cc1 | -7.84%

Row | SMILES | hERG current change (%, negative = inhibition) at 10uM
26 | c1ccc2c(c1)Oc1ccccc1S2 | 14.7%
27 | Cc1cc(C)cc(Oc2ccc(N)cc2)c1 | -15.1%
28 | O=S(=O)(c1ccc(F)cc1)N1CCN(c2nc(-c3cccnc3)nc3ccccc23)CC1 | -72%
29 | CCCN1CCc2c(sc(NC(=O)CCS(=O)(=O)c3ccccc3)c2C(=O)OC)C1.Cl | -67%
30 | Cc1[nH]nc(-c2ccc(OCc3cnn(-c4ccccc4)c3)cc2O)c1Oc1ccc(F)cc1 | 22.6%
31 | Cc1ccc(-n2c(-c3ccc(Br)cc3)c[n+]3c2CCc2ccc4cccnc4c2-3)cc1.[Br-] | -74.2%
32 | O=C(c1cc2ncccn2n1)N1CCc2c([nH]c3ccccc23)C1c1ccccc1F (stereo not shown) | -5.11%
33 | Cc1ccc2nc(CSc3nnc(Cc4cccs4)n3C3CCCCC3)cc(=O)n2c1 | -15.6%
34 | Cc1ccc(C(=O)NCCN2C3=NC[C@H](Cc4ccc(O)cc4)N3C[C@H]2Cc2ccc(O)cc2)cc1Br | -51.7%
35 | Cc1ccc(S(=O)(=O)N(Cc2cc3ccccc3[nH]c2=O)CC2CCCO2)cc1 (stereo not shown) | 10.5%
36 | CN1C2CCC1CC(OC(=O)c1cc(Cl)cc(Cl)c1)C2.Cl (stereo not shown) | -57.4%
37 | C=CC1CN2CCC1CC2[C@@H](OC(=O)c1ccc(OC)cc1)c1ccnc2ccccc12 (stereo partly shown) | -37.3%
38 | COc1ccc(N2CCN(CC(=O)c3c[nH]c4ccccc34)CC2)cc1 | 8.09%
39 | Cc1csc2ncnc(N3CCN(C(=S)Nc4ccc(C(F)(F)F)cc4)CC3)c12 | -16.7%
40 | COC(=O)C1=C(C(=O)OC)SC2(S1)C(C(=O)OC)=C(C(=O)OC)SC1=C2c2cc(C)ccc2NC1(C)C | 14.3%
41 | COc1ccc(CN(C)CC(=O)Nc2ccccc2C(=O)NC2CC2)cc1OC | -21.7%
42 | C=CCOc1ccc(/C=C/C(C)=N\O)cc1 | 4.84%
43 | CC1=C(C(=O)OCc2ccccc2)C(c2cccc3ccccc23)NC(=O)N1CCCC(=O)O (stereo not shown) | 20.8%
44 | FC(F)(F)c1ccccc1CNCc1ccc2c(c1)OCO2 | 0.962%
45 | O=C(CSc1nn(-c2ccc(F)cc2)c(=S)s1)NC(=O)NCc1ccco1 | 2.66%
46 | CCC(=O)Nc1sc2c(c1C#N)CCCCC2 | 0.0585%
47 | COC(=O)c1c(C(=O)OC)c2n(c1C)CCS2 | 3.54%
48 | COC(=O)c1ccc(Cl)c(NS(=O)(=O)c2ccc3c(c2)OCCO3)c1 | -25.4%
49 | Cc1cc(C)c2nc(-c3cccnc3)cc(C(=O)NC(C)c3cnn(C)c3C)c2c1 (stereo not shown) | -30.6%
